TLR4-MyD88 BLA: TLR4-MyD88 interaction inhibition in cells; O00206+Q99836; HeLa CL3-4 TLR4/MyD88 BLA complementation, FRET ratio; inhibition, % at 8.4 µM; 200,000 tested, 0.18% active; AID 861; in the data active means inhibition above about 25%;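 further: 0% = vehicle and 100% = reference inhibitor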
TLR9-MyD88 inh: TLR9-MyD88 interaction inhibition. CHO BLA complementation TLR9-MyD88, CCF4 FRET ratio. inhibition, % at 4.98 µM. 340,000 tested, 0.21% active. AID 504734;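 active means inhibition above the mean over all tested compounds plus 3 SD, cut at about 21% in these data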;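 further: 0% = DMSO only wells and 100% = clavulanate BLA inhibitor control wells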
NOD2 RIPK2 PPI: inhibitors of human NOD2-RIPK2 interaction | inhibition, % at 4.98 µM | O43353 | AID 624267 | 360,000 tested, 0.38% active | CHO BLA complementation NOD2-RIPK2, CCF4 ratio; in the data active means inhibition above about 21%;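 further: 0% = vehicle only and 100% = reference blocker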
Target sequence (O43353 whole entry, looked up): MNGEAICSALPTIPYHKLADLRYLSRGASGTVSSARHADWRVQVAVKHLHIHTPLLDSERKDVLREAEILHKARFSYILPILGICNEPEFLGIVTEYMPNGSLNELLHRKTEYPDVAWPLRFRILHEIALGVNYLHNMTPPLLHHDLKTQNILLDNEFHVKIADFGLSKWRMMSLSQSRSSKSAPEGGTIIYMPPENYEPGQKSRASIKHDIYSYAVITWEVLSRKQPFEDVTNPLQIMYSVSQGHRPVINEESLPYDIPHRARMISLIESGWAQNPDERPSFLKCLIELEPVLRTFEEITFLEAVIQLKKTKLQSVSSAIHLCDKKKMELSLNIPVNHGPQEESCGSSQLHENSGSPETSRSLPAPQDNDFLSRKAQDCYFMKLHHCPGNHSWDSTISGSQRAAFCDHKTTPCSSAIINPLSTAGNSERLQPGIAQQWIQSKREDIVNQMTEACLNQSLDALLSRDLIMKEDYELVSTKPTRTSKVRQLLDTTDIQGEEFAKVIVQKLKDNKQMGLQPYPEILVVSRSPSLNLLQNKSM
HSF1 inh: HSF1 inhibition | NIH3T3-HGL HSE-luciferase, MG132-induced, luminescence 8 h; active compounds read low | activity change, negative = inhibition, % at 7.5 µM (by protocol) | 300,000 tested, 0.77% active;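 active means more than half of replicate wells show activity change below -50%, luminescence cut by over half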;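 further: luciferase reports HSF-1 transcriptional activity via heat shock element; 0% = median of DMSO wells and -100% = zero luminescence signal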
HSF1 activator: increases HSF-1 driven luciferase reporter signal; NIH3T3-HGL HSF-1 luciferase reporter, MG132, 8 h; 100% = twice DMSO control signal; activation, % at 9 µM; 300,000 tested, 1.7% active; AID 504408;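 active means mean replicate activation of at least 50% with a set share of replicates each reaching 50%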;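 further: 0% = median of the neutral control wells and 100% = twice that signal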
* hit, by the source's call; nt = not tested or not shown. Shown are actives, neighbours in structure and some others; about 2.4% of the full set was active somewhere.

SMILES | TLR4-MyD88 BLA | TLR9-MyD88 inh | NOD2 RIPK2 PPI | HSF1 inh | HSF1 activator
S=c1[nH]cc(-c2ccccc2)n1-c1ccccc1Cl | 2 | -3 | -11 | 15 | 57*
COCC(C)NC(=O)CCS(=O)(=O)c1nc(-c2ccc(OC)cc2)cc(C(F)(F)F)n1 (stereo not drawn) | -5 | -9 | -10 | 179 | 238*
CCCc1[nH]nc2c1C(c1ccc(OC)cc1OC)C(C#N)=C(N)O2 (stereo not drawn) | -7 | 5 | -3 | 23 | 63*
COc1ccc(CNC(=O)C(C)n2ccc3cc(S(=O)(=O)N4CCCCCC4)ccc32)cc1 (stereo not drawn) | nt | -1 | -4 | 10 | 18
O=[N+]([O-])c1cc([N+](=O)[O-])c(N2CCOCC2)cc1NCc1ccccc1 | 10 | 1 | -7 | 48 | 109*
CCn1cc([N+](=O)[O-])c(=O)c2cc(F)c(N3CCOCC3)cc21 | nt | -7 | -2 | 3 | -2
CC(C)(C)N1C(=O)Cc2c1nc(N)c1c(N)nc(N3CCCCC3CO)c(C#N)c21 (stereo not drawn) | 2 | 9 | -5 | 24 | 68*
COc1cccc(/C=C2/SC(=S)N(CCC(=O)N3CCOCC3)C2=O)c1 | nt | 1 | 0 | 4 | 1
Cc1cccc(N(Cc2cc3ccccc3[nH]c2=O)C(=O)c2cccs2)c1 | nt | -3 | 13 | -24 | -38
COc1cccc(CNc2ccc(S(N)(=O)=O)cc2)c1OC | -5 | 4 | 2 | -57* | -67
O=C(N/N=C/c1cccs1)c1c[nH]c2ccccc12 | -9 | -7 | -2 | 24 | 19
O=C(CN1C(=O)c2ccccc2S1(=O)=O)c1ccc(F)cc1 | nt | -3 | 11 | -37 | -43
O=C(Cn1nc(-c2ccccc2)ccc1=O)N1CCOCC1 | 16 | -3 | -2 | 0 | 4
CC1CC/C(=C\c2ccc3c(c2)OCO3)C(=O)/C1=C/c1ccc2c(c1)OCO2 (stereo not drawn) | -4 | -5 | -8 | 40 | 87*
CCOc1ccc(S(=O)(=O)N2CCOCC2)c2ccccc12 | nt | -1 | 2 | 5 | 6
COc1cccc(C(=O)Nc2ccncc2)c1OC | nt | -6 | -2 | 1 | 16
Cc1cc(-c2nc3ncccc3o2)ccc1NC(=O)c1ccc([N+](=O)[O-])o1 | nt | 1 | -13 | nt | nt
CN1Cc2sc(NC(=S)NC(=O)c3ccccc3)c(C#N)c2CC1(C)C | nt | nt | nt | -77* | -81
CCN1C(=O)c2cccc3c(S(=O)(=O)Nc4ccccn4)ccc1c23 | 11 | -4 | 8 | 19 | 12
COc1ccccc1NC(=S)N(Cc1ccco1)Cc1cc2cccc(C)c2[nH]c1=O | 1 | -7 | -16 | 60 | 119*
O=C(c1ccc(OC2CCN(CCc3ccccc3)CC2)cc1)N1CCCC(O)C1 (stereo not drawn) | -11 | 2 | -8 | -1 | 7
COc1ccc(-c2nc(C3CCCCC3)no2)cc1OC | 3 | -6 | 4 | 36 | 81*
CCN(CC)S(=O)(=O)c1ccc(C(=O)OCC(=O)N2CCN(C(=O)c3ccco3)CC2)cc1 | -1 | 6 | 12 | 14 | 53*
Cc1cccc(NC(=O)CCc2c(C)nn(-c3ccc(N4CCOCC4)nn3)c2C)c1 | nt | 3 | -1 | -5 | -1
C(=N\Nc1ccc2ccccc2n1)/c1ccc2c(c1)OCCO2 | -7 | -11 | 0 | -80* | -85
SMILES | TLR4-MyD88 BLA | TLR9-MyD88 inh | NOD2 RIPK2 PPI | HSF1 inh | HSF1 activator
Cc1ccc(N2C(=O)C3C4C=CC(CNC(=S)Nc5ccc(Cl)cc5)(O4)C3C2=O)cc1 (stereo not drawn) | -14 | 3 | 14 | 29 | 55*
COc1ccccc1CNC(=O)c1ccc2nc3[nH]c4ccccc4c3nc2c1 | -4 | -7 | -5 | 6 | 10
COc1ccc(/C=C/C(=O)c2ccccc2)c(OC)c1 | 2 | 3 | -6 | 31 | 72*
COc1cc(C(=O)N2CCN(C(=O)CC(C)C)CC2)cc(OC)c1OC | -6 | 1 | -14 | -73* | -78
Cc1ccc(S(=O)(=O)NCCn2nc(C)cc2C)cc1 | nt | -1 | 0 | 4 | 7
O=C(COC(=O)COc1ccc(Cl)cc1)NC1CCCCCC1 | nt | 0 | 6 | nt | nt
COc1ccc(C(=O)N(C)CCCC2CCCC2)cc1OC1CCN(C(C)C)CC1 | nt | -7 | 7 | 6 | 5
COc1ccc(OC)c(N(CC(=O)N2CCC(C)CC2)S(=O)(=O)c2ccccc2)c1 | 5 | -3 | 0 | 19 | 60*
O=C(c1ccccc1)N1N=C(C(F)(F)F)CC1(O)c1ccccc1 (stereo not drawn) | nt | 5 | -6 | -1 | 2
COC(=O)c1sccc1NC(=O)Nc1ccccc1F | -2 | 0 | -13 | 22 | 58*
Brc1ccc(C2=CC(c3cccs3)n3ncnc3N2)cc1 (stereo not drawn) | 2 | 13 | 14 | -4 | -9
CC(C)(C)c1cnnn1-c1ccc(C(=O)CCl)cc1 | 0 | -2 | 3 | -57* | -67
Cc1ccc(-n2ncc3c(NCc4cccnc4)ncnc32)cc1C | nt | 15 | 8 | 37 | 55*
Cc1cc(C)c2sc(NC(=O)c3ccc([N+](=O)[O-])o3)nc2c1 | nt | 9 | -5 | 54 | 77*
COc1ccc(C2NN=C(c3ccc(C)cc3)S2)cc1OC (stereo not drawn) | -11 | -3 | 1 | 17 | 36
CC(C)n1nccc1NC(=O)COC(=O)c1ccc(NC(N)=O)cc1 | nt | -2 | -1 | nt | nt
COC(=O)c1c(NC(=O)CSc2ncnc3ccccc23)sc(C)c1C | nt | -3 | -8 | 12 | 24
CCOC(=O)c1c(C)[nH]c(C2=NNC(=Nc3ccccc3)SC2)c1C | 0 | -5 | -9 | -27 | -35
COc1cc2c3c(c1OC)C1(C=CC(=O)C=C1)CC3N(C(=O)c1ccccc1)CC2 (stereo not drawn) | -10 | 4 | 1 | 25 | 55*
CCN(CCNC(=O)CN1CCN(Cc2ccc(Cl)cc2)C1=O)c1ccccc1 | 3 | -6 | -4 | 49 | 70*
COc1ccc([C@H]2C[C@@H](n3cc(COC(=O)c4ccccc4)nn3)[C@H](O)CN2C(=O)C2CCCCC2)cc1 | nt | -8 | 2 | nt | nt
O=C(/C=C/c1ccc(Br)cc1)NC(=O)c1ccccc1O | 2 | 6 | 5 | 127 | 161*
C=CCn1c(=O)[nH]c2nc3cc(N=CN(C)C)c(C)cc3nc2c1=O | nt | 2 | -9 | -2 | 0
Cc1csc2nc(CSc3ccc(Cl)cc3)cn12 | 4 | -1 | 0 | 72 | 67*
Cn1cc(C(=O)N/N=C/c2cc(Br)cs2)c2ccccc21 | nt | nt | nt | 20 | 60*
SMILES | TLR4-MyD88 BLA | TLR9-MyD88 inh | NOD2 RIPK2 PPI | HSF1 inh | HSF1 activator
COc1ccccc1N(C)S(=O)(=O)c1ccc(C(=O)Nc2cccc(Br)c2)cc1 | nt | 0 | 4 | nt | nt
CSCCC(NS(=O)(=O)c1cccc(C(F)(F)F)c1)C(=O)N1CCN(C(=O)c2ccco2)CC1 (stereo not drawn) | nt | 2 | 6 | nt | nt
O=c1c2ccccc2nc(SCc2cn3ccsc3n2)n1-c1ccccc1 | -8 | -6 | 3 | 39 | 65*
COC(=O)c1sccc1NC(=O)Nc1ccc(Cl)c(Cl)c1 | -3 | 8 | 4 | 47 | 66*
Cc1ccc(NC(=O)c2sc3ncn(CC(=O)N4CCOCC4)c(=O)c3c2C)c(Br)c1 | nt | 4 | 3 | 36 | 78*
O=[N+]([O-])c1ccc(CSc2nc3ccccc3o2)cc1 | -4 | -8 | 4 | 92 | 117*

Assay outcomes from PubChem BioAssay.
